Shown are actives, neighbours in structure and some others; about 7.3% of the full set was active somewhere.
NPC1 prom act: activators of NPC1 promoter. AID 485313. Huh7 NPC1 promoter luciferase reporter, 24 h. 320,000 tested, 2.4% active. Potency, µM (titrated, usually from 9.22 µM), for the others: at the highest dose activation, most hits filed as activators; further: % of control where 0% means no effect; nearly all actives have a fitted effect of over 60% in size
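Huh7 cells stably carrying NPC1 promoter–luciferase, plated in Opti-MEM with 10% FBS for 2 h, were exposed to compound in DMSO for 24 h at 37 °C; luciferase reagent was added for 10 min and luminescence read.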
ELG1 genotox: genotoxicity induction in ELG1-luciferase HEK293T cells | HEK293T ELG1-luciferase reporter, luminescence, 16 h | Potency, µM (doses to about 46 µM), for inactives: at the top dose activity change, positive = activation, actives largely listed as activators | 330,000 tested, 1.3% active; further: % of control where 0% means no effect; nearly all actives have a fitted effect of over 60% in size
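Genotoxicity was scored as increased ELG1-luciferase reporter signal, measured by ONE-Glo luminescence (30 min, room temperature). Compound or vehicle exposure of the HEK293T reporter cells lasted 16 hr at 37°C.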
Luc counter: Kinase-Glo luciferase inhibition (counter-screen); Q27757; Kinase-Glo luciferase, ATP luminescence, 8 min; Potency, µM (titrated, usually from 38.3 µM), inactives show at the top dose activity change, negative = inhibition, hits mostly inhibitors; 200,000 tested, 0.28% active; further: on the % scale 0 is the no-effect control and ±100 the full control effect; nearly all actives have a fitted effect of over 60% in size
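Substrate mix (final 50 mM imidazole pH 7.2, 50 mM KCl, 7 mM MgCl2, 10 uM ATP, 0.01% Tween 20, 0.05% BSA) plus pin-tool compound, then Kinase-Glo detection mix; 8 min ambient, luminescence read.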
SMN2 splice enh: increases expression of the SMN2 splice variant | 210,000 tested, 2.8% active | AID 1458 | Potency, µM (series often up to 46.1 µM), for the others: at the top dose activity change, positive = activation, actives largely listed as activators | HEK293 SMN2-luciferase splicing reporter, luminescence, 30-36 h; further: % of control where 0% means no effect; nearly all actives have a fitted effect of over 55% in size
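qHTS luciferase splicing reporter: luminescence rises when SMN2 exon 7 is included in transfected HEK293 cells. Compound exposure lasted 30-36 h at 37C, with 4.5 mM final sodium butyrate as control, followed by a ONE-Glo read.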
FLuc modulator: inhibits or activates purified firefly luciferase, miR-21 counter-screen. P08659. purified FLuc, Km substrates, luminescence inhibition. Potency, µM (highest dose often 57.5 µM), for the others: top-dose activity change, negative = inhibition, actives largely listed as inhibitors. 360,000 tested, 6.9% active. AID 588342;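 further: plate controls were vehicle for no effect and reference inhibitor for full effect; nearly all actives have a fitted effect of over 55% in size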
Target sequence (P08659 whole entry, looked up): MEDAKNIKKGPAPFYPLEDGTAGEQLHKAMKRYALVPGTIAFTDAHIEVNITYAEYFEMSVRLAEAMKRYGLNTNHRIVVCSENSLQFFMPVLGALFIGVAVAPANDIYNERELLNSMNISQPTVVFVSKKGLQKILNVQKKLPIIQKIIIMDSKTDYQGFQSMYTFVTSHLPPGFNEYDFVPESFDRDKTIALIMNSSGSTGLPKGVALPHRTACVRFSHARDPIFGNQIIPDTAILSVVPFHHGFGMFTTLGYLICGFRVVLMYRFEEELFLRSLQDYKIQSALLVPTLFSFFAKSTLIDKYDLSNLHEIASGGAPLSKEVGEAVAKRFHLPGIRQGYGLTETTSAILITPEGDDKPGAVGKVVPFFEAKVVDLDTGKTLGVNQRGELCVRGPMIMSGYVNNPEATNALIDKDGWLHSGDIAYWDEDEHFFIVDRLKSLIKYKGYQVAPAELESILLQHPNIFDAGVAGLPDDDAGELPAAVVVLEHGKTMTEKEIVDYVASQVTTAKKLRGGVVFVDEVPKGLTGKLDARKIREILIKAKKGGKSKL
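Purified P. pyralis luciferase (10nM final) with 10uM D-luciferin and 10uM ATP (Km levels) in 50mM Tris acetate pH 7.5, 10mM Mg acetate, 0.01% Tween-20, 0.05% BSA; qHTS 6-point titration, ~60 µM downward; luminescence read.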
Rab9 promoter act: activates the Rab9 promoter. Huh7 Rab9 promoter-luciferase reporter, luminescence, 24 h. Potency, µM (doses to about 9.22 µM), inactives show at the top dose activation, negative = inhibition, usual class: activators. 320,000 tested, 2.8% active. AID 485297; further: % of control where 0% means no effect; nearly all actives have a fitted effect of over 60% in size
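Stable Rab9-luc Huh7, 1500 cells/well, 2 h settle; cmpd in DMSO, 24 h, 37 °C/5% CO2; luciferase reagent 10 min RT; luminescence.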
* marks the source's active call; other numbers are inactive results; [ ] = dose if it differs, or a comment. The call rests on the fitted dose curve; in most records, active means well fitted curve in the direction sought with a large enough effect; inconclusive means small, poorly fitted or top-dose-only effect, or another doubt; inactive means no such curve, though single readings can be large; an effect the other way counts as inactive or inconclusive. Potency means the concentration at half of the fitted maximal effect.

Cc1cc2c(cc3c(SCc4ccc(Cl)cc4)nnc(C)n32)o1 was read as FLuc modulator -17%.
Screening O=C(Cc1ccccc1)NC(=S)Nc1ccc2oc(-c3ccccc3)nc2c1 returned NPC1 prom act inconclusive, ELG1 genotox inconclusive, Luc counter 0%, SMN2 splice enh 11µM*, FLuc modulator inconclusive and Rab9 promoter act inconclusive.
`Cc1ccccc1C(=O)O/N=C(\N)c1ccc([N+](=O)[O-])cc1` gave NPC1 prom act inconclusive, ELG1 genotox inconclusive, FLuc modulator 19µM* and Rab9 promoter act inconclusive.
`Cc1ccc(CN2CCc3nc(N4CCN(C)CC4)ncc3C2)s1` gave FLuc modulator 0%.
Cc1ccc(-c2noc(CN3C(C)CCCC3C)n2)cc1 (configuration not stated) was read as NPC1 prom act 5%, ELG1 genotox 21µM*, Luc counter -1%, SMN2 splice enh -6%, FLuc modulator inconclusive and Rab9 promoter act 1%.
For Cc1ccc(C(=O)NCCCc2ccccc2)c(C)c1 the results were NPC1 prom act 1.4µM*, ELG1 genotox 16µM*, Luc counter 0%, SMN2 splice enh 13µM*, FLuc modulator 8.5µM* and Rab9 promoter act 3.5µM*.
Screening CCOc1ccc(/C=C/C(=O)c2ccc(-c3ccccc3)cc2)cc1 returned NPC1 prom act 2%, ELG1 genotox -5%, Luc counter 0%, SMN2 splice enh -20%, FLuc modulator -8% and Rab9 promoter act -5%.
CN(C)S(=O)(=O)c1ccc2c(c1)N(CC(=O)N1CCN(c3cccc(Cl)c3)CC1)CCS2 was read as FLuc modulator 7%.
For COc1cccc(OCc2cc(/C=N/NC(=O)c3ccn[nH]3)ccc2OC)c1 the results were NPC1 prom act 20%, ELG1 genotox 8%, Luc counter -7%, SMN2 splice enh 19%, FLuc modulator 15µM* and Rab9 promoter act 13%.
`Cc1cccc(NC(=O)c2cccc(OC(=S)N3CCOCC3)c2)c1` gave NPC1 prom act 0%, ELG1 genotox -3%, FLuc modulator inconclusive and Rab9 promoter act -4%.
`COc1cc2c(cc1OC)C(c1ccc(F)cc1)N(c1ccc(F)cc1)C(=O)C2` (configuration not stated) gave SMN2 splice enh 23% and FLuc modulator -2%.
For CCOc1ccc(NC(=O)c2ccc3c(SCC(=O)O)c4c(nc3c2)CCC4)cc1 the results were SMN2 splice enh -65% and FLuc modulator 24µM*.
CCc1nn2c(=O)cc(COC(=O)CNC(=O)c3ccccc3)nc2s1 was read as FLuc modulator -2%.
For CCc1ccccc1NC(=O)C1CCCN(c2ncnc3onc(C)c23)C1 (configuration not stated) the results were FLuc modulator -1%.
Screening O=C(Nc1ccccc1Cl)c1csc(-c2cccnc2)n1 returned NPC1 prom act 2.8µM*, ELG1 genotox 18%, FLuc modulator 12µM* and Rab9 promoter act 2.8µM*.
`O=C(O)C1CCN(C(=O)CSc2nc3ccccc3s2)CC1` gave NPC1 prom act -3%, ELG1 genotox 2%, Luc counter 1%, SMN2 splice enh 6%, FLuc modulator inconclusive and Rab9 promoter act 0%.
For COc1ccc(C2=Nc3cccc4cccc(c34)N2)cc1 the results were NPC1 prom act 5%, ELG1 genotox 0%, Luc counter -4%, SMN2 splice enh 4%, FLuc modulator 5.4µM* and Rab9 promoter act -26%.
For S=C(NCCCc1ccccc1)NC1CCCCC1 the results were NPC1 prom act 18%, ELG1 genotox 5%, FLuc modulator -19% and Rab9 promoter act 21%.
CC(C)=C(NC(=O)c1ccccc1)C(=O)N/N=C/c1ccc(O)cc1 was read as NPC1 prom act -1%, ELG1 genotox 10%, Luc counter -6%, SMN2 splice enh 19%, FLuc modulator 17µM* and Rab9 promoter act 1%.
O=[N+]([O-])c1ccc(/C=N/Nc2nc(NCc3ccccc3)nc(N3CCOCC3)n2)cc1 was read as NPC1 prom act 0%, ELG1 genotox 0%, Luc counter -5%, SMN2 splice enh 1%, FLuc modulator 0% and Rab9 promoter act -3%.
`CCOc1ccc(NC(=O)/C(C=Nc2ccccc2)=C(\C)O)cc1` gave NPC1 prom act -2%, ELG1 genotox -9%, FLuc modulator 12µM* and Rab9 promoter act 3%.
Screening Cc1ccc2oc(C(=O)N(C)Cc3ccon3)c(C)c2c1 returned NPC1 prom act 3.2µM*, ELG1 genotox 9.2µM*, FLuc modulator 11µM* and Rab9 promoter act 3.5µM*.
For Cn1c(SCc2ccccc2Cl)nnc1-c1cnccn1 the results were NPC1 prom act inconclusive, ELG1 genotox 11µM*, Luc counter -2%, SMN2 splice enh inconclusive, FLuc modulator inconclusive and Rab9 promoter act inconclusive.
Clc1ccc(-c2cn3cc(Cl)ccc3n2)cc1 was read as NPC1 prom act 3.5µM*, ELG1 genotox 1.3µM*, FLuc modulator 0.27µM* and Rab9 promoter act 0.79µM*.
`CCSc1nsc(NC(=O)Nc2cccc(OC)c2)n1` gave NPC1 prom act 25%, ELG1 genotox -10%, FLuc modulator 21µM* and Rab9 promoter act 20%.
`O=C(N/N=C\c1ccccc1OCc1ccccc1)c1ccco1` gave NPC1 prom act -1%, ELG1 genotox -1%, Luc counter -3%, SMN2 splice enh 9%, FLuc modulator 21µM* and Rab9 promoter act 0%.
O=C(N/N=C/c1ccc(F)cc1)c1cccc(NC(=O)c2ccccc2Cl)c1 was read as NPC1 prom act 0%, ELG1 genotox 2%, FLuc modulator 9.5µM* and Rab9 promoter act 6%.
`CC(/C=N/NC(=O)Cc1cc(=O)[nH][nH]1)=C\c1ccccc1` gave NPC1 prom act -3%, ELG1 genotox 2%, Luc counter -7%, SMN2 splice enh -13%, FLuc modulator 15µM* and Rab9 promoter act -11%.
Screening NCCCCCc1cnc[nH]1 returned Luc counter 0%[39.9 µM].
For CCOc1ccc(C(=O)Nc2nnn(CC)n2)cc1 the results were NPC1 prom act 4µM*, ELG1 genotox 10µM*, FLuc modulator 12µM* and Rab9 promoter act 4µM*.
For Cc1ccc(C)c(NC(=O)CSc2nc3nccnc3c(=O)n2CCc2c[nH]c3ccccc23)c1 the results were FLuc modulator -5%.

Bioassay records (PubChem)
